tim23-1 inh = growth inhibitors of tim23-1 mutant yeast; S. cerevisiae tim23-1 growth, BacTiter-Glo luminescence, 24 h; inhibition, % at 20 µM; actives 1.3% (n = 330,000); AID 463212;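 active means growth inhibition of the mutant yeast at or above 50%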;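 further: temperature-sensitive mutant grown at 25 °C; plate controls were DMSO-treated mutant yeast for no effect and medium wells lacking yeast for full effect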
NALP1 inh = NALP1 inhibition. inhibition, % at 10 µM. actives 0.61% (n = 280,000). S. cerevisiae NALP1/ASC/caspase-1 growth, X-gal OD620, 72 h. AID 2071; in the data active means inhibition mostly above about 24%, no sharp cut-off; inactive means mostly below about 32%
NLRP3 yeast inh = NALP3 inhibition in yeast. actives 0.39% (n = 330,000). AID 2825. inhibition, % at 10 µM. Yeast reconstituted NLRP3/ASC/caspase-1, beta-gal luminescence, 24 h;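 active means inhibition of 50% or more; inactive means inhibition below 50%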;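 further: plate controls were induced DMSO wells for no effect and uninduced yeast grown without galactose for full effect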
TIM10 inh = inhibits growth of TIM10 yeast strain; S. cerevisiae TIM10 strain growth, BacTiter-Glo luminescence, 24 h; actives 1.4% (n = 330,000); AID 463195; inhibition, % at 10 µM;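 active means inhibition of 40% or more at the single tested concentration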;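 further: wild-type TIM10 isogenic control strain grown at permissive 25 °C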
tim10-1 inh = growth inhibitors of tim10-1 mutant yeast; actives 2.2% (n = 330,000); S. cerevisiae tim10-1 ts strain growth, BacTiter-Glo, 24 h; inhibition, % at 20 µM;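 active means inhibition of at least 40%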;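 further: mutant grown at 25 °C; 0% = DMSO wells with yeast and 100% = wells holding no yeast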
tim23-1 confirm = tim23-1 yeast growth inhibition, confirmed | shares compounds with tim23-1 inh | S. cerevisiae tim23-1 growth, BacTiter-Glo luminescence, 24 h | inhibition, % at 20 µM | actives 83% (n = 4,400) | AID 463218;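 active means inhibition above about 39% in either of two replicate wells at 20 µM, limit read from the data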;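 further: temperature-sensitive tim23-1 mutant grown at 25 °C; 0% = DMSO wells with yeast and 100% = medium wells without yeast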
The depositor's hits bear a star. Hits are enriched below; roughly 4% of the tested compounds scored in any of these assays.

Results for COc1cc2sc3cc(NCc4ccc(C)o4)ccc3c(=O)c2cc1OC ?
tim23-1 inh: 58*; NLRP3 yeast inh: 30; TIM10 inh: 14; tim10-1 inh: 20; tim23-1 confirm: 72*

Results for c1ccc(-c2nc(NCc3cccs3)c3ccccc3n2)cc1 ?
tim23-1 inh: 51*; NALP1 inh: 13; NLRP3 yeast inh: 13; TIM10 inh: 28; tim10-1 inh: -4; tim23-1 confirm: 46*

Results for CCC(=O)NC(c1ccc(C)cc1)c1cc(Cl)c2cccnc2c1O (stereo not drawn) ?
tim23-1 inh: 54*; NLRP3 yeast inh: 5; TIM10 inh: -34; tim10-1 inh: 27; tim23-1 confirm: 58*

How did CN(Cc1cccc(F)c1)C(=O)c1ccc2c(=O)n3c(nc2c1)CCC3 do in these assays?
tim23-1 inh: 21; NALP1 inh: -2; NLRP3 yeast inh: -8; TIM10 inh: 0; tim10-1 inh: 12

Results for NNC(=O)c1ccc(O)cc1O ?
tim23-1 inh: 0; NALP1 inh: 15; NLRP3 yeast inh: 9; TIM10 inh: -4; tim10-1 inh: 13

What do the screens show for `COc1cc(OC)cc(C(=O)N2CCN(c3ccccc3F)CC2)c1`?
tim23-1 inh: 27; NALP1 inh: 9; NLRP3 yeast inh: -14; TIM10 inh: -8; tim10-1 inh: 28

How did CN(C(=O)CSc1nnc2n1CCCCC2)C1(C#N)CCCCC1 do in these assays?
tim23-1 inh: -2; NLRP3 yeast inh: 5; TIM10 inh: -2; tim10-1 inh: -14

What do the screens show for `CCCCN(C(=O)c1ccc(C)cc1)c1c(N)n(CCC)c(=O)[nH]c1=O`?
tim23-1 inh: 53*; NALP1 inh: 7; NLRP3 yeast inh: 11; TIM10 inh: 23; tim10-1 inh: 15; tim23-1 confirm: 54*

Results for CN(CCCNC(=O)Cn1c(=O)c2cccn2c2ccccc21)Cc1ccccc1 ?
tim23-1 inh: 6; NALP1 inh: 20; NLRP3 yeast inh: 3; TIM10 inh: 5; tim10-1 inh: -10

How did COC(=O)Sc1nnc(-c2ccc(Br)cc2)o1 do in these assays?
tim23-1 inh: 60*; NALP1 inh: 36; NLRP3 yeast inh: -6; TIM10 inh: 22; tim10-1 inh: 10; tim23-1 confirm: 52*

What do the screens show for `O=C(O)c1cccc(-c2ccc(/C=N/n3cnc4sc5c(c4c3=O)CCCC5)o2)c1`?
tim23-1 inh: 52*; NLRP3 yeast inh: 3; TIM10 inh: 0; tim10-1 inh: 29; tim23-1 confirm: 22

What do the screens show for `COc1ccc(-c2csc(NC(=O)C3CSC4(C)CCC(=O)N34)n2)c(OC)c1` (stereo not drawn)?
tim23-1 inh: 26; NLRP3 yeast inh: -4; TIM10 inh: 6; tim10-1 inh: 23

How did O=C(NC1CCCC1)C1CCN(C(=O)c2ccccc2Cl)CC1 do in these assays?
tim23-1 inh: 5; NALP1 inh: 14; NLRP3 yeast inh: 18; TIM10 inh: -4; tim10-1 inh: -6

How did OC1CCCN(c2c3c(nc4cc(-c5cccc(Cl)c5)nn24)CCC3)C1 (stereo not drawn) do in these assays?
tim23-1 inh: 21; NALP1 inh: 22; NLRP3 yeast inh: 28; TIM10 inh: -23; tim10-1 inh: 33

Results for O=C(CSc1ccccn1)N1CCN(c2ccccc2)CC1 ?
tim23-1 inh: 8; NALP1 inh: 40; NLRP3 yeast inh: 17; TIM10 inh: 5; tim10-1 inh: 15

Results for Cc1cc(=O)oc2cc(Oc3ccc([N+](=O)[O-])cc3[N+](=O)[O-])ccc12 ?
tim23-1 inh: 55*; NALP1 inh: 4; NLRP3 yeast inh: 17; TIM10 inh: 30; tim10-1 inh: 21; tim23-1 confirm: 43*

How did COc1ccc(NS(=O)(=O)c2ccc(N3CCCC3)c(NC(=S)Nc3cccc(S(=O)(=O)N(C)C)c3)c2)cc1 do in these assays?
tim23-1 inh: 52*; NALP1 inh: -8; NLRP3 yeast inh: 9; TIM10 inh: 27; tim10-1 inh: 23; tim23-1 confirm: 78*

What do the screens show for `CCc1nnc(SCC(=O)Nc2ccc(F)cc2)o1`?
tim23-1 inh: 13; NALP1 inh: 2; NLRP3 yeast inh: 1; TIM10 inh: 1; tim10-1 inh: 10

Results for O=C1c2ccccc2/C(=C\c2ccc3[nH]ccc3c2)N1c1ccccc1 ?
tim23-1 inh: 63*; NLRP3 yeast inh: -14; TIM10 inh: 34; tim10-1 inh: 35; tim23-1 confirm: 53*

Results for CC12CCC(C(=O)NCCCN3CCOCC3)(C(Br)C1=O)C2(C)C (stereo not drawn) ?
tim23-1 inh: 95*; NALP1 inh: 6; NLRP3 yeast inh: 7; TIM10 inh: -7; tim10-1 inh: -8; tim23-1 confirm: 1

How did CCCN1C2CCCC1CC(NC(=O)c1ccccc1Br)C2 (stereo not drawn) do in these assays?
tim23-1 inh: 2; NALP1 inh: 11; NLRP3 yeast inh: 13; TIM10 inh: 5; tim10-1 inh: -10

How did COc1ccccc1CNS(=O)(=O)c1ccc2c(c1)NC(=O)CO2 do in these assays?
tim23-1 inh: 0; NALP1 inh: 6; NLRP3 yeast inh: 16; TIM10 inh: 7; tim10-1 inh: 2

What do the screens show for `O=C(Nc1ccccc1C(=O)Nc1ccc(Br)cn1)c1ccccc1Cl`?
tim23-1 inh: 52*; NLRP3 yeast inh: 22; TIM10 inh: 18; tim10-1 inh: 37; tim23-1 confirm: 54*

What do the screens show for `Cc1ccc(S(=O)(=O)N2CCCC2C(=O)Nc2nc3ccccc3s2)cc1` (stereo not drawn)?
tim23-1 inh: 50; NALP1 inh: 9; NLRP3 yeast inh: 2; TIM10 inh: 9; tim10-1 inh: 24

What do the screens show for `N#CC1(NC(=O)COC(=O)Cn2[nH]c(=O)c3ccccc3c2=O)CCCCC1`?
tim23-1 inh: -13; NLRP3 yeast inh: 16; TIM10 inh: 0; tim10-1 inh: -20

What do the screens show for `CCOc1ccc2nc(NC(=O)c3ccco3)sc2c1`?
tim23-1 inh: 55*; NALP1 inh: 18; NLRP3 yeast inh: 24; TIM10 inh: 40; tim10-1 inh: 21; tim23-1 confirm: 57*

How did CC(C)CC(=O)NC(c1cccs1)c1ccc2cccnc2c1O (stereo not drawn) do in these assays?
tim23-1 inh: 52*; NALP1 inh: -16; NLRP3 yeast inh: 17; TIM10 inh: -43; tim10-1 inh: 33; tim23-1 confirm: 65*

Results for O=C(N/N=C1\CC2CC=CC12)c1ccc(Br)cc1 (stereo not drawn) ?
tim23-1 inh: 13; NALP1 inh: 19; NLRP3 yeast inh: 5; TIM10 inh: 0; tim10-1 inh: 22

How did Cn1c(=NC(=O)CCl)sc2ccccc21 do in these assays?
tim23-1 inh: 57*; NALP1 inh: 0; NLRP3 yeast inh: 29; TIM10 inh: 13; tim10-1 inh: 34; tim23-1 confirm: 36

What do the screens show for `COc1cccc(-c2ccc(SCC(=O)N3CCc4ccccc43)nn2)c1`?
tim23-1 inh: 14; NALP1 inh: 8; NLRP3 yeast inh: -3; TIM10 inh: 27; tim10-1 inh: 27

Results for Cc1cccc(N2C(=O)/C(=C/c3cccnc3)SC2=S)c1 ?
tim23-1 inh: 58*; NALP1 inh: -15; NLRP3 yeast inh: 2; TIM10 inh: 11; tim10-1 inh: 38; tim23-1 confirm: 54*

Compound activity as filed in PubChem.
